# Measurements as given in PubChem BioAssay.
# Results filed as inconclusive are left out. Activity calls are given as the source filed them. Unless noted, the rule behind the calls is not given here.
# Assays:
# [1] = viability loss in pontine glioma line – cell-based, SU-DIPG-XXV, MIPE5.0, CellTiter-Glo, qHTS, dose response (AID 1347065; cut-off not given, nearly all actives have AC50 up to about 26 µM;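 note: cells exposed to compound for 48 hours before ATP readout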); details: CellTiter-Glo ATP luminescence
# [2] = test system: Hepatitis C virus NS3 helicase; experiment: HCV NS3 helicase inhibitors, primary screen, biochemical, fluorescence polarization, LOPAC1280 library (AID 687035; in the data active = inhibition above about 37%); details: Purified HCV NS3 helicase, Cy5-dT15 ssDNA binding fluorescence polarization; stronger effect = higher value; concentration not given here
# [3] = Cy5 fluorescence quenching or enhancement artefacts, artefact control for HCV NS3 helicase inhibitor project, biochemical, LOPAC1280 (AID 687037); details: Cy5-DNA-NS3h complex fluorescence interference counterscreen
# [4] = inhibitors of Cryptococcus chitosan production, flow cytometry, Cibacron Brilliant Red staining (AID 1347148); details: Cryptococcus neoformans chitosan, stronger effect = lower value; at 10 µM unless noted;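 note: compound exposure lasted three days at 37 degrees C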
# [5] = phospholipid biosynthesis inhibitors in animal cells, primary screen, cell-based, LOPAC library, screen 4 (AID 1347384); details: phospholipid biosynthesis inhibition screen, at 10 µM
# [6] = growth inhibition of DIPG glioma cells, dose response, cell-based, SU-DIPG-IV, MIPE4.0, CellTiter-Glo, qHTS (AID 1347063; cut-off not given, nearly all actives have AC50 up to about 30 µM;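 note: compound exposure lasted 48 hours before the viability readout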); details: SU-DIPG-IV viability, CellTiter-Glo ATP luminescence
# [7] = LFS_MB_1R medulloblastoma cell growth inhibition, synergistic combos for chromothripsis tumors, cisplatin or BGB combos (AID 1671452; in the data active = inhibition above about 80%;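 note: cells exposed for 96 hours before readout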); details: LFS_MB_1R medulloblastoma cells, stronger effect = higher value
# [8] = CRL2098 osteosarcoma cell growth inhibition, synergistic combos for chromothripsis tumors, BGB or cisplatin IC20 combos (AID 1671454; in the data active = inhibition above about 80%;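 note: cells exposed for 96 h before readout; 0% = vehicle DMSO and 100% = killing by high DMSO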); details: CRL2098 osteosarcoma cells, drug combinations, stronger effect = higher value
# [9] = MDA-MB-436 breast carcinoma cell growth inhibition, synergistic combos for chromothripsis tumors, BGB or cisplatin combos (AID 1671458); details: MDA-MB-436 breast carcinoma growth inhibition, drug combinations, stronger effect = higher value;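 note: cells exposed for 96 hours; 0% = vehicle DMSO and 100% = killing by high DMSO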
# [10] = growth inhibition of BT084 medulloblastoma cells, cell-based, ICGC_MB145, cisplatin and BGB IC40 combos (AID 1671461; in the data active = inhibition above about 80%;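 note: cells exposed to drugs for 96 hours; 0% = vehicle DMSO and 100% = high DMSO full killing control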); details: drug combinations, stronger effect = higher value
# [11] = growth inhibition of RCMB18 medulloblastoma cells, cell-based, cisplatin and BGB IC40 combos (AID 1671462; in the data active = inhibition above about 80%;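 note: cells exposed to compound for four days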); details: stronger effect = higher value
# [12] = growth inhibition of CRL1545 osteosarcoma cells, cell-based, cisplatin and BGB IC20 combos (AID 1671464; in the data active = inhibition above about 80%;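 note: cells exposed to compound for 96 hours before readout; 0% = vehicle DMSO and 100% = high DMSO killing control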); details: stronger effect = higher value
# [13] = measured here: combination with BGB IC40, at 0.05 µM
# [14] = measured here: combination with cisplatin, at 0.5 µM
# [15] = measured here: combination with cisplatin, at 5 µM
# [16] = measured here: combination with BGB at IC20, at 0.5 µM
# [17] = measured here: combination with cisplatin at IC20, at 0.5 µM
# [18] = measured here: BGB combination, at 0.5 µM
# [19] = measured here: BGB combination, at 5 µM
# [20] = measured here: cisplatin combination, at 0.5 µM
# [21] = measured here: cisplatin combination, at 5 µM
# [22] = cisplatin combination, at 0.5 µM
# [23] = measured here: BGB IC40 combination 0.05 uM, at 0.05 µM
# [24] = measured here: BGB IC40 combination, at 0.05 µM
# [25] = measured here: with BGB IC20 combination, at 0.5 µM
# [26] = measured here: with cisplatin IC20 combination, at 0.5 µM
structure (smiles),measurement,setting,value
COc1ccc(CCN(C)CCCOc2ccc(S(=O)(=O)c3c(C(C)C)c4ccccc4n3C)cc2)cc1OC,AC50,[1],9.34 µM (active)
COc1cccc(-c2cc(=O)c3ccccc3o2)c1N,inhibition,[2],-1% (inactive)
same,fluorescence ratio (interference),[3],1 (inactive)
same,outcome,[1],inactive
same,fold fluorescence,[4],6.5 [at 187.1 µM] (inactive)
same,outcome,[5],inactive
CCOc1ccc(Nc2nc(-c3c(C)nc4ccccn34)cs2)cc1,AC50,[1],0.0372 µM (active)
Cc1cc(I)ccc1Nc1c(C(=O)NOCC2CC2)cc(F)c(F)c1F,AC50,[1],9.34 µM (active)
O=C(O)C1CCCN(CCC=C(c2ccccc2)c2ccccc2)C1 (stereo not drawn),inhibition,[2],-1% (inactive)
same,fluorescence ratio (interference),[3],0.9 (inactive)
same,outcome,[6],inactive
Oc1ccc2ccccc2c1SSc1c(O)ccc2ccccc12,inhibition,[2],3% (inactive)
same,fluorescence ratio (interference),[3],1 (inactive)
same,AC50,[6],18.7 µM (active)
same,AC50,[1],11.8 µM (active)
same,outcome,[5],inactive
CC(Oc1ccc(O)cc1)(P(=O)(O)O)P(=O)(O)O,outcome,[6],inactive
Nc1ncnc2nc(-c3ccc(N4CCOCC4)nc3)cc(-c3cccc(Br)c3)c12,inhibition,[2],-6% (inactive)
same,fluorescence ratio (interference),[3],0.9 (inactive)
O=c1[nH]nc(Sc2ncc([N+](=O)[O-])s2)n1-c1ccc2c(c1)OCCO2,AC50,[1],2.35 µM (active)
O=C(O)c1ccc2cc(-c3ccc(O)c(C45CC6CC(CC(C6)C4)C5)c3)ccc2c1,AC50,[6],0.332 µM (active)
same,AC50,[1],3.32 µM (active)
NC(=O)c1ccc2[nH]ccc2c1,inhibition,[2],0% (inactive)
same,fluorescence ratio (interference),[3],1 (inactive)
same,outcome,[1],inactive
same,outcome,[5],inactive
CCC(C)N(C)C(=O)c1cc2ccccc2c(-c2ccccc2Cl)n1 (stereo not drawn),inhibition,[2],0% (inactive)
same,fluorescence ratio (interference),[3],1 (inactive)
same,outcome,[1],inactive
same,outcome,[5],inactive
O=C(O)CCc1ccc(NCc2cccc(Oc3ccccc3)c2)cc1,inhibition,[2],0% (inactive)
same,fluorescence ratio (interference),[3],1 (inactive)
same,outcome,[6],inactive
same,outcome,[1],inactive
same,outcome,[5],inactive
Cc1ccc(/C=N/NC(=O)c2ccccc2Oc2ccccc2)o1,outcome,[1],inactive
COC1CCC(C(=O)c2ccc3nc4c(cc3c2)CCCO4)CC1 (stereo not drawn),AC50,[6],9.35 µM (active)
same,outcome,[1],inactive
CS(=O)c1ccc(-c2nc(-c3ccc(F)cc3)c(-c3ccncc3)[nH]2)cc1 (stereo not drawn),AC50,[6],48.1 µM (active)
CN1C(=O)C(Cc2c[nH]c3ccccc23)NC1=S (stereo not drawn),outcome,[1],inactive
CCN(CC)CCCC(C)Nc1nc(C)cc(Nc2ccc3nc(C)cc(N)c3c2)n1 (stereo not drawn),outcome,[6],inactive
O=c1cc(-c2cccc3c2Sc2ccccc2S3)oc(N2CCOCC2)c1,inhibition,[7]; at 0.5 µM,-10.6% (inactive)
same,inhibition,[7]; [13],-24.7%
same,inhibition,[7]; [14],9.6%
same,inhibition,[7]; [15],-31.9%
same,inhibition,[8]; at 0.5 µM,-29.5% (inactive)
same,inhibition,[8]; [16],-49.7%
same,inhibition,[8]; [17],-36.1%
same,inhibition,[9]; at 0.5 µM,-26.6% (inactive)
same,inhibition,[9]; [18],-22.1%
same,inhibition,[9]; [19],-25.2%
same,inhibition,[9]; [20],-36.1%
same,inhibition,[9]; [21],-24.3%
same,inhibition,[10]; at 0.5 µM,-24.9% (inactive)
same,inhibition,[10]; [22],-8.73%
same,inhibition,"[10]; cisplatin combination, at 5 µM",-21.4%
same,inhibition,[10]; [23],-12.1%
same,inhibition,"[10]; single agent, at 5 µM",-39.1%
same,inhibition,[11]; at 0.5 µM,-11.1% (inactive)
same,inhibition,"[11]; cisplatin combo, at 5 µM",5.15%
same,inhibition,[11]; [24],-26.8%
same,inhibition,[11]; [14],-2.95%
same,inhibition,"[11]; single agent, at 5 µM",-8.05%
same,inhibition,[12]; at 0.5 µM,-32.7% (inactive)
same,inhibition,[12]; [25],-8.28%
same,inhibition,[12]; [26],-48.2%
same,inhibition,"[12]; single agent, at 0.05 µM",-20.3%
same,inhibition,"[12]; single agent, at 5 µM",-31.2%
O=C1NC(=O)C(c2ccccc2[N+](=O)[O-])=C1Nc1ccc(O)c(Cl)c1,inhibition,[2],-2% (inactive)
same,fluorescence ratio (interference),[3],1 (inactive)
same,outcome,[6],inactive
same,fold fluorescence,[4],5.23 [at 139 µM] (inactive)
same,outcome,[5],inactive
O=c1[nH]c(-c2ccc(C(F)(F)F)cc2)nc2c1CSCC2,inhibition,[7]; at 0.5 µM,-9.31% (inactive)
same,inhibition,[7]; [13],-26%
same,inhibition,[7]; [14],-13.9%
same,inhibition,[7]; [15],-59%
same,inhibition,[8]; at 0.5 µM,-39.2% (inactive)
same,inhibition,[8]; [16],-20.7%
same,inhibition,[8]; [17],-76.4%
same,inhibition,[9]; at 0.5 µM,-4.6% (inactive)
same,inhibition,[9]; [18],-1.61%
same,inhibition,[9]; [19],-2.42%
same,inhibition,[9]; [20],-18.2%
same,inhibition,[9]; [21],-5.9%
same,inhibition,[10]; at 0.5 µM,-4.59% (inactive)
same,inhibition,[10]; [22],-17.6%
same,inhibition,"[10]; cisplatin combination, at 5 µM",-12.8%
same,inhibition,[10]; [23],7.96%
same,inhibition,"[10]; single agent, at 5 µM",-20.3%
same,inhibition,[11]; at 0.5 µM,-18.1% (inactive)
same,inhibition,"[11]; cisplatin combo, at 5 µM",-47.8%
same,inhibition,[11]; [24],-24.5%
same,inhibition,[11]; [14],-29.6%
same,inhibition,"[11]; single agent, at 5 µM",13.3%
same,inhibition,[12]; at 0.5 µM,-34.9% (inactive)
same,inhibition,[12]; [25],-20.3%
same,inhibition,[12]; [26],-44.5%
same,inhibition,"[12]; single agent, at 0.05 µM",-54.3%
same,inhibition,"[12]; single agent, at 5 µM",-18.2%
CCCCC[C@H](O)/C=C/[C@H]1[C@H](O)CC(=O)[C@@H]1C/C=C\CCCC(=O)O,outcome,[6],inactive
CCOC(=O)C1=C(N)Oc2ccc(Br)cc2C1C(C#N)C(=O)OCC (stereo not drawn),AC50,[1],23.5 µM (active)
same,fold fluorescence,[4],6.68 [at 122.2 µM] (inactive)
O=Nc1c(-c2c(O)[nH]c3cc(Br)ccc23)[nH]c2ccccc12,inhibition,[2],2% (inactive)
same,fluorescence ratio (interference),[3],0.9 (inactive)
same,AC50,[6],3.32 µM (active)
same,AC50,[1],7.42 µM (active)
same,outcome,[5],active
